According to PubChem BioAssay AID485317 (Broad Institute, 2010):
In all, about 290,000 compounds went through this assay and about 11,000 (3.8%) were called active. What follows is part of a selection rich in actives, with near analogues and random picks from the rest. Unmarked numbers belong to inactive results.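 Rule for the calls: active = mean replicate inhibition above about 79%, with every replicate also reaching it (limit read from the data); inconclusive = only one of the two criteria met; inactive = mean below limit and not every replicate reaching it.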

Target: FAD-linked sulfhydryl oxidase ALR (Homo sapiens) (UniProt P55789)
Test: inhibitors of human ALR sulfhydryl oxidase, primary screen, biochemical, H2O2 detection, HRP-luminol luminescence, single point (AID 485317)
Details: purified ALR, DTT oxidation, active compounds read high, concentration not given here

Sequence of FAD-linked sulfhydryl oxidase ALR (Homo sapiens) (P55789 whole entry, looked up): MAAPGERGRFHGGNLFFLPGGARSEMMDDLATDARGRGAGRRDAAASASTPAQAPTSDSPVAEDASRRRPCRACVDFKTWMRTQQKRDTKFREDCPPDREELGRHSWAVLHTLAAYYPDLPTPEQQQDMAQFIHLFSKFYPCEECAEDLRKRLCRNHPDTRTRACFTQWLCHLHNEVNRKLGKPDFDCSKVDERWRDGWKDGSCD

Going from COc1ccc(C2(c3ccc(OC)cc3)NC(=O)N(CC(=O)Nc3cc(C)on3)C2=O)cc1 to COc1ccc(CCC(=O)c2ccc(OC)cc2)cc1, the inhibition falls from -0.145% to -20.1%.

Going from Cc1ccc(SCC(=O)Nc2nncs2)cc1 to Cc1ccc(NC(=O)c2cnc(SCC(=O)NCC3CCCO3)n(C)c2=O)cc1 (configuration not stated), the inhibition falls from -6.08% to -10.7%.

First: COCCCN(C(=O)CSCc1ccc(C)cc1)c1c(N)n(Cc2ccccc2)c(=O)[nH]c1=O
Second: CCCN(C(=O)c1nc2nccc(C)n2n1)c1c(N)n(Cc2ccccc2)c(=O)[nH]c1=O
The inhibition of the first is higher: 46.2% for the first, 1.52% for the second.

Compared with S=C(NCC1CCCO1)N1CCN(c2ccc(Cl)c(Cl)c2)CC1 (configuration not stated), O=C(CN1CCOC1=O)N1CCCC(Nc2ccc(F)c(F)c2)C1 (configuration not stated) is higher in inhibition: 0.527% for the first, 12.5% for the second.

Going from O=C(CNC(=O)C1COc2ccccc2O1)N/N=C/c1cc(Br)c(O)c(Br)c1 (configuration not stated) to CCCCCNC(=O)C1c2ccccc2Oc2ccccc21, the inhibition falls from 66.1% to -7.1%.

First: CCc1ccc(NC(=O)CN2C(=O)COc3ccc(S(=O)(=O)N4CCCC4)cc32)cc1
Second: COc1ccc(CCNC(=O)CN2C(=O)COc3ccc(S(=O)(=O)N4CCCC4)cc32)cc1OC
The inhibition of the first is lower: -3.09% for the first, -1.92% for the second.

Going from O=C(NCc1ccccn1)Nc1ccc(Cl)cc1 to COc1ccc(Cl)cc1C(=O)Nc1ccc(N(C)C(C)=O)cc1, the inhibition rises from -24.3% to -1.72%.

Going from CCC1=Nc2cc(C(=O)NCCN3CCCC3)ccc2Sc2ccc(C)cc21 to Cc1nc(-c2ccc(F)cc2)c(CC(=O)Nc2cc(S(=O)(=O)N3CCCCC3)ccc2C)s1, the inhibition rises from -17.3% to -9.47%.

First: Cc1cc(=O)oc2c(C)c(OCC(=O)NCCN3CCOCC3)ccc12
Second: CC(C)c1ccc(/C=C/C(=O)NCCCN2CCOCC2)cc1
The inhibition of the first is lower: -3.13% for the first, 3.5% for the second.

First: O=C(O)c1ccc(/C=N/Nc2nc(N3CCCCC3)nc(N3CCCCC3)n2)cc1
Second: CCOC(=O)C1CCCN(C(=O)c2ccc(C)c(S(=O)(=O)N3CCCCC3)c2)C1 (configuration not stated)
The inhibition of the first is higher: 3.03% for the first, -0.131% for the second.

First: CCCCn1c(N)c(N(CC(C)C)C(=O)c2cccc(S(=O)(=O)N3CC(C)OC(C)C3)c2)c(=O)[nH]c1=O (configuration not stated)
Second: CCCCCN(C(=O)CCC(=O)OCC(=O)NC1CCC(C)CC1)c1c(N)n(CCCC)c(=O)[nH]c1=O (configuration not stated)
The inhibition of the first is higher: -2.1% for the first, -10.8% for the second.

Compared with OCCCNc1nc(-c2ccccc2)c2cc(Cl)ccc2n1, CCOC(=O)c1c(-c2ccc(-c3ccccc3)cc2)csc1NC(=O)CCC(=O)O is higher in inhibition: -2.06% for the first, 60.9% for the second.

First: CC(Sc1ncnc2c1cnn2-c1ccccc1)C(=O)Nc1ccc(N2CCOCC2)cc1 (configuration not stated)
Second: COc1ccc(-n2ncc3c(SCC(=O)NNC(C)=O)ncnc32)cc1
The inhibition of the first is lower: -5.27% for the first, -1.15% for the second.

Going from CCOC(=O)c1c(-c2ccc(C)cc2)csc1/N=C(\C)C1=C(O)c2ccccc2C1=O to CSCCC(NC(=O)COc1ccccc1)C(=O)N(C)CC(=O)Nc1ccc(C)cc1 (configuration not stated), the inhibition falls from 1.75% to -1.79%.

Going from COc1cc(OC)c(C(=O)Nc2ccccc2-c2ccccc2)cc1OC to COc1ccccc1-c1sc2ccccc2c1-c1ccc(Br)nc1, the inhibition falls from -1.64% to -3.77%.

Going from Cc1ccccc1SCC(=O)OCC(=O)N1CC(=O)Nc2ccccc21 to CC1(c2ccccc2)NC(=O)N(CC(=O)N2CC(=O)Nc3ccccc32)C1=O (configuration not stated), the inhibition falls from -7.18% to -7.27%.

Compared with Cc1ccc(-n2ncc3c(=O)[nH]cnc32)c(C)c1, Cc1nc2cc(NC(=O)Nc3cccc(F)c3)ccc2n1C is lower in inhibition: -6.83% for the first, -7.89% for the second.

Compared with O=C1CSC(=S)N1c1ccc(Cl)c(Cl)c1, COc1cc(N2C(=O)CSC2=S)cc(OC)c1OC is lower in inhibition: 38.1% for the first, 3.65% for the second.

Compared with CCOc1ccccc1OCC(=O)Nc1ccccc1C(=O)NC1CC1, CCC(C)(C)NC(=O)C1c2ccccc2Oc2ccccc21 is lower in inhibition: 20.6% for the first, -6.09% for the second.

Going from CCOc1ccc(C(C)NC(=O)CN2C(=O)NC3(CCCCC3)C2=O)cc1OCC (configuration not stated) to CCN1C(=O)[C@H]2[C@@H](c3ccc(SC4CCCCC4)c(OC)c3)N[C@@](Cc3ccccc3)(C(=O)OC)[C@H]2C1=O, the inhibition rises from -15.6% to -5.65%.

First: NC(=O)c1c(NC(=O)CSc2nnc(-c3ccco3)n2N)sc2c1CCCC2
Second: COc1cccc(OC)c1C(=O)Nc1sc2c(c1C(N)=O)CCCC2
The inhibition of the first is higher: 9.78% for the first, -6.93% for the second.

Compared with O=C(NCc1ccc(Cl)cc1)C(=O)NCC1CCCN1S(=O)(=O)c1cccs1 (configuration not stated), COc1cc(C(C)=O)ccc1OC(C)C(=O)Nc1ccc(S(=O)(=O)N2CCCC2)cc1 (configuration not stated) is lower in inhibition: -0.71% for the first, -9.52% for the second.

Going from O=C1CC(c2ccccc2)C(=O)N1c1cccc(O)c1 (configuration not stated) to O=C(NNC1CC(=O)N(c2cccc(Cl)c2)C1=O)c1cccnc1 (configuration not stated), the inhibition falls from 14.5% to 11.7%.

First: COc1cc(C(=O)NC2CCN(C)CC2)ccc1Nc1ncc2c(n1)N(C1CCC(O)CC1)CCC(=O)N2C (configuration not stated)
Second: O=C1CCCCN1CCCC(=O)N1CCCC(Nc2ccc(F)cc2)C1 (configuration not stated)
The inhibition of the first is lower: -1.63% for the first, 17.9% for the second.

Going from Cc1nc2cc(NC(=O)NC3CC3)ccc2n1C to CC1CCCCC1NC(=O)c1cc(=O)[nH]c2ccccc12 (configuration not stated), the inhibition falls from 50.8% to -38.4%.

Going from O=C(N=C1SC2CS(=O)(=O)CC2N1c1ccccc1)c1ccccc1 (configuration not stated) to O=S(=O)(ON(c1ccccc1)S(=O)(=O)c1ccccc1)c1ccccc1, the inhibition falls from -1.67% to -14.1%.

First: COc1ccc2c(c1)O/C(=C\c1ccccc1O)C2=O
Second: COC(=O)c1ccc(/C=C/c2c(-c3ccc(OC)cc3)sc3ccccc23)cc1
The inhibition of the first is lower: 0.703% for the first, 2.88% for the second.

Going from C=CCC1=C/C(=C\c2c(N)n3nc(CC(=O)N4CCOCC4)sc3nc2=O)C=C(OC)C1=O to COc1ccc(OCC(=O)N2CCOCC2)cc1, the inhibition falls from 54.3% to -7.03%.

Going from O=C(Cc1ccc(S(=O)(=O)N2CCOCC2)s1)N1CCN(c2ccc(C(F)(F)F)cc2[N+](=O)[O-])CC1 to O=C(COc1coc(CN2CCN(c3ccccc3F)CC2)cc1=O)N1CCc2ccccc21, the inhibition rises from -1.8% to -0.38%.

Compared with COc1cccc(CNC(=O)CN2C(=O)NC(Cc3ccccc3)(c3ccccc3)C2=O)c1 (configuration not stated), CC(OC(=O)c1ccc(-n2cnnn2)cc1)C(=O)NCc1ccccc1 (configuration not stated) is higher in inhibition: -2.85% for the first, 0.686% for the second.

Going from O=C1[C@H]2[C@@H](c3ccc(F)cc3)N3C(=O)N(c4ccc(C(F)(F)F)cc4)C(=O)[C@@]3(Cc3ccccc3)[C@H]2C(=O)N1C1CCCCC1 to COc1ccccc1CN1CC(C(=O)NCCc2cn[nH]c2)CCC1=O (configuration not stated), the inhibition falls from 2.08% to -0.59%.

Compared with CC(=O)N/N=C(\C)c1ccc(Br)cc1Br, CC(C)/C=N/NC(=O)c1cc(Br)ccc1O is higher in inhibition: -9.48% for the first, 44.3% for the second.

Going from COc1ccc(-c2sc3ccc(OC)cc3c2C#Cc2ccccn2)cc1 to COc1ccccc1-n1ccnc1SCC(=O)NC(C)(C)C, the inhibition rises from 0.498% to 17.9%.

First: Cc1ccccc1CSCC(=O)NC(=O)NC(C)(C)C
Second: Cn1cc(CCC(=O)N2CCCC(C(=O)c3ccc(C(C)(C)C)cc3)C2)cn1 (configuration not stated)
The inhibition of the first is lower: -23.2% for the first, -21% for the second.

Going from O=C(CSc1ncnc2sccc12)NC1CCS(=O)(=O)C1 (configuration not stated) to CCC(C)c1ccc(NC(=O)COC(=O)C2CCCC2)cc1 (configuration not stated), the inhibition rises from -0.589% to 0.804%.

Going from CC(OC(=O)c1c(F)cccc1F)C(=O)NCCC1=CCCCC1 (configuration not stated) to CCCCn1c(=S)[nH]c2cc(S(=O)(=O)N3CCCCC3)ccc21, the inhibition rises from -6.45% to 9.62%.

CC(C)n1c(=S)[nH]c2cc(C(F)(F)F)ccc21 was tested, and the inhibition was 25.9%.

Oc1c(Br)cc(/C=N/NC(=S)NCC2CCCO2)cc1Br (configuration not stated) was tested, and the inhibition was 96.2% (active).
CN(C)c1ccc(CNC(=O)CN2C(=O)COc3ccc(S(=O)(=O)N4CCCC4)cc32)cc1 was tested, and the inhibition was 98.6% (active).
In the case of Cc1ccsc1-c1nc(CSCC(=O)NCCN2CCCC2)c(C)o1, the inhibition is reported as 97.8% (active).
In the case of CC(C)(C)c1nnc(N/N=C/c2ccc(O)cc2)n(N)c1=O, the inhibition is reported as 98.8% (active).
With COC(=O)c1c(-c2ccc(C)cc2)csc1N the inhibition was 97.8% (active).
With COc1cc(OC)c(C(=O)Nc2ccc(N(C)C)cc2)cc1OC the inhibition was 99.6% (active).
For COC(=O)CSc1ncnc2c1cnn2-c1ccc(C)cc1C, the inhibition was 96.9% (active).
For O=C1CSC(=S)N1c1ccc(O)cc1, the inhibition was 91.3% (active).
In the case of NC(=O)c1c(Nc2nc3c(F)cccc3s2)sc2c1CCCC2, the inhibition is reported as 87.1% (active).
With O=C1CC(NNc2ccccc2)C(=O)N1c1cccc(Cl)c1 (configuration not stated) the inhibition was 98% (active).
Cc1nc2cc(NCc3cccs3)ccc2n1C was tested, and the inhibition was 84% (active).
For CC1=C/C(=N\OS(=O)(=O)c2ccccc2)C=CC1=O, the inhibition was 98.9% (active).
For COC1=C/C(=C/c2c(N)n3nc(CC(=O)N4CCOCC4)sc3nc2=O)C=CC1=O, the inhibition was 99.1% (active).
O=C(N/N=C/c1ccc(O)c(O)c1)C1c2ccccc2Oc2ccccc21 was tested, and the inhibition was 99% (active).
In the case of CC(=N\NC(=O)c1cc(Br)ccc1O)/C(=N/O)C(=O)Nc1ccccc1, the inhibition is reported as 85.8% (active).
In the case of CC(C)(C)NC(=O)CSC(=Nc1ccccc1F)NC#N, the inhibition is reported as 98.7% (active).
With Cc1ccc(NC2CCCN(C(=O)CCc3cn[nH]c3)C2)cc1C (configuration not stated) the inhibition was 98.7% (active).
For O=C(CN1C(=O)CSC1=O)N1CCCC(Nc2ccc(F)cc2)C1 (configuration not stated), the inhibition was 99.1% (active).
CCCn1c(=S)[nH]c2ccc(C(F)(F)F)cc21 was tested, and the inhibition was 96.9% (active).
